Measured values published in paper PMC12670160, “A drug-repurposing screen of FDA- and EMA-approved drugs identifies two NF-κB inhibitors active against eumycetoma” (Journal of Antimicrobial Chemotherapy, 2025).
Structures can show the parent of a compound that is named as a salt. Where two headings read alike, the source gives them in different places. Out of some 5,300 compounds screened, about 130 (2.5%) showed an effect of 50% or more. Only a selection was taken, and strong results are over-represented in it overall. Numbered stars: 1 amine (or outer) side, 2 acyl side, 3 side chain; on linkers, the order of the positions; unused ones are H or OH. Bridge positions count the residues as written; N and C are the ends. Square brackets hold non-standard residues; d marks the D form. Side chains are listed from the residue outwards. Peptide text beside a SMILES is read from it. I, II: the chains in the order shown. * marks the point of attachment. Actinocin(9to1) = Cc1c2oc3c(C)ccc(C(=O)[*:1])c3nc-2c(C(=O)[*:2])c(N)c1=O; X1 = CCC(C)C(N)C1=NC(C(=O)*)CS1; NMeV = CN[C@H](C(=O)O)C(C)C; Orn = NCCC[CH](N)C(=O)O; Sar = CNCC(=O)O

Tested on: M. mycetomatis strain mm55
Conditions: primary screen, metabolic activity vs growth control, 96 h, 2 µM, inhibitor

| SMILES | % viability | % viability (Madurella mycetomatis metabolic activity at 2µM (%)) |
| --- | --- | --- |
| Cc1c2oc3c(C)ccc(C(=O)N[C@@H]4C(=O)N[C@H](C(C)C)C(=O)N5CCC[C@H]5C(=O)N(C)CC(=O)N(C)[C@@H](C(C)C)C(=O)O[C@@H]4C)c3nc-2c(C(=O)N[C@@H]2C(=O)N[C@H](C(C)C)C(=O)N3CCC[C@H]3C(=O)N(C)CC(=O)N(C)[C@@H](C(C)C)C(=O)O[C@@H]2C)c(N)c1=O [ONC0002258, actinomycin d] (I: T[dV]P[Sar][NMeV] / II: T[dV]P[Sar][NMeV]; ester I:1-I:C, II:1-II:C; linker I:N-II:N via Actinocin(9to1)) |  | 100.3% |
| O=C1c2cccnc2OC[C@@H]2CCCN12 [ONC0001148, org26576] | 83.51% |  |
| CCCC[C@H](NC(=O)[C@@H]1[C@@H]2[C@H](CN1C(=O)[C@@H](NC(=O)NC1(CS(=O)(=O)C(C)(C)C)CCCCC1)C(C)(C)C)C2(C)C)C(=O)C(=O)NC1CC1 [ONC0000734, narlaprevir] | 68.03% |  |
| O=C(O)c1ccccc1 [ONC0003100, benzoic acid] | 90.48% |  |
| C[C@@H](O[C@H]1OCCN(Cc2nc(O)n(P(=O)(O)O)n2)[C@H]1c1ccc(F)cc1)c1cc(C(F)(F)F)cc(C(F)(F)F)c1 [ONC0004322, fosaprepitant dimeglumine salt] | 108.4% |  |
| CO[C@H]1/C=C/O[C@@]2(C)Oc3c(C)c(O)c4c(O)c(c(/C=N/N5CCN(C)CC5)c(O)c4c3C2=O)NC(=O)/C(C)=C\C=C\[C@H](C)[C@H](O)[C@@H](C)[C@@H](O)[C@@H](C)[C@H](OC(C)=O)[C@@H]1C [ONC0003357, rifampin] | 107.5% |  |
| CC(C)S(=O)(=O)NC[C@H](C)c1ccc(-c2ccc(CCNS(C)(=O)=O)cc2)cc1 [ONC0000792, mibampator] | 65.07% |  |
| CC/C(=C(\c1ccc(O)cc1)c1ccc(OCCN(C)C)cc1)c1ccccc1 [ONC0002197, afimoxifene] | 79.17% |  |
| C=C1c2cccc(O)c2C(=O)C2C(=O)[C@]3(O)C(=O)C(C(N)=O)C(=O)[C@@H](N(C)C)[C@@H]3[C@@H](O)[C@H]12 (stereo partly drawn) [ONC0000687, methacycline hydrochloride] | 124.6% |  |
| CCCCCCCCCCCCCCOS(=O)(=O)O [ONC0003317, sodium tetradecyl sulfate] | 84.61% |  |
| N[C@@H](CN1C=CC(=O)C(=O)C1)C(=O)O [ONC0002117, lmimosine] | 76.12% |  |
| CCOC(=O)NNc1ccc(N(CC)CC(C)O)nn1 (stereo not drawn) [ONC0001944, cadralazine] | 72.29% |  |
| COc1cc2c(Nc3ccc(Br)cc3F)ncnc2cc1OCC1CCN(C)CC1 [ONC0004515, vandetanib zd6474] | 76.73% |  |
| C=CCOC(Cn1ccnc1)c1ccc(Cl)cc1Cl (stereo not drawn) [ONC0005416, enilconazole sulfate] | 2.508% |  |
| Cc1nc2ccc(CN(C)c3ccc(C(=O)N[C@@H](CCC(=O)O)C(=O)O)s3)cc2c(=O)[nH]1 [ONC0004884, raltitrexed tomudex] | 134.6% |  |
| CCc1cc(-c2n[nH]c(C)c2-c2ccc3c(c2)OCCO3)c(O)cc1O [ONC0003616, cct018159] | 49.48% |  |
| Cc1cccc(-c2[nH]c(C(C)(C)C)nc2-c2ccc3c(c2)OCO3)n1 [ONC0005219, sb505124] | 129% |  |
| Nc1c[n+](N2CCOCC2)no1 [ONC0003799, linsidomine] | 49.48% |  |
| [N-]=[N+]=N[C@]1(CO)O[C@@H](n2ccc(N)nc2=O)[C@@H](O)[C@@H]1O [ONC0000950, ro9187] | 66.7% |  |
| C#C[C@]1(OC(=O)CCCCCC)CC[C@H]2[C@@H]3CCC4=CC(=O)CC[C@@H]4[C@H]3CC[C@@]21C [ONC0000267, norethisterone enanthate] | 63.38% |  |
| C[C@@H](c1nc(-c2ccc(C#N)cc2)cs1)[C@](O)(Cn1cncn1)c1cc(F)ccc1F [Isavuconazole] | 3.591% |  |
| CCCCN1[C@@H]2CC[C@H]1C[C@@H](OC(c1ccc(F)cc1)c1ccc(F)cc1)C2 [ONC0003046, jhw007] | 64.39% |  |
| CC(C)NCC(O)c1ccc(O)c(O)c1 (stereo not drawn) [ONC0000608, isoproterenol hydrochloride] | 81.88% |  |
| CCC(C)C(N)C1=NC(C(=O)NC(CC(C)C)C(=O)NC(CCC(=O)O)C(=O)NC(C(=O)NCCCCC2NC(=O)C(CC(N)=O)NC(=O)C(CC(=O)O)NC(=O)C(Cc3c[nH]cn3)NC(=O)C(Cc3ccccc3)NC(=O)C(C(C)CC)NC(=O)C(CCCN)NC2=O)C(C)CC)CS1 (stereo not drawn) [ONC0003188, bacitracin] (cyclo(DNK([Ile-Glu-Leu-X1])[Orn]IFH); configuration not given here) | 113.7% |  |
| CCCCC(F)(F)C(=O)CC[C@H]1[C@H](O)CC(=O)[C@@H]1CCCCCCC(=O)O [ONC0004918, lubiprostone] | 115.4% |  |
| Cc1ccc(-c2ncccn2)c(C(=O)N2C[C@H](COc3ccc(F)cn3)CC[C@H]2C)c1 [ONC0005570, filorexant] | 73.84% |  |
| CC1(C)[C@@H]2C[C@H]1[C@@](C)(O)[C@@H](O)C2 [ONC0005321, pinanediol] | 118.6% |  |
| CC(=O)O[C@@H]1CC[C@@]2(C)C(CC[C@]3(C)C2C(=O)C=C2[C@@H]4[C@@H](C)[C@H](C)CC[C@]4(C)CC[C@]23C)[C@@]1(C)C(=O)O (stereo partly drawn) [ONC0003387, acetyl11ketobetaboswellicacid] | 70.79% |  |
| CC(C)NCC(O)c1ccc([N+](=O)[O-])cc1 (stereo not drawn) [ONC0002319, nifenalol] | 49.56% |  |
| O=C(Nc1nc(-c2cc(Cl)cs2)c(N2CCN(C3CCCCC3)CC2)s1)c1cnc(N2CCC(C(=O)O)CC2)c(Cl)c1 [ONC0002265, avatrombopag] | 50.97% |  |
